Seven compounds from PubChem BioAssay (Tox21) can be followed below.

A short description of assay [1]: qHTS assay to identify small molecule agonists of the androgen receptor (AR) signaling pathway in the presence of an antagonist - cell viability counter screen (AID 1259379). Also: nearly all actives have a fitted effect of over 25% in size. Also: potency is read from the fitted curve at half-maximal effect. An outline of the steps: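 Cytotoxicity is assessed by CellTiter-Fluor in MDA-kb2 cells carrying an MMTV-driven luciferase reporter. Cells receive 3.0uM nilutamide plus compounds at 15 concentrations and incubate 16 hr at 37C without CO2 before fluorescence reading.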
Background: qHTS replaces the single test concentration by a dilution series.

Assay [2] deals with Estrogen receptor (Homo sapiens) (UniProt P03372). The assay is described as follows: qHTS assay to identify small molecule agonists of the estrogen receptor alpha (ER-alpha) signaling pathway in the presence of an antagonist (AID 1259383; calls by dose curve; also: top concentration of the series differs between compounds; nearly all actives have a fitted effect of over 15% in size). An outline of the steps:
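Agonist-mode confirmation in the presence of the ER antagonist ICI-182,780 at 10.0nM final. Breast-derived VM7Luc4E2 reporter cells were exposed to compounds for 22hr, and ERE-driven luciferase was quantified by luminescence.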

A short description of assay [3]: qHTS assay to identify small molecule agonists or antagonists of the thyroid stimulating hormone receptor (TSHR) signaling pathway - wild type cell line counter screen (AID 1259384; calls by dose curve). An outline of the steps: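 Wild-type HEK293 cells were plated 18 h at 37 C/5% CO2, pin-dosed with compound plus Ro20-1724 medium, held 30 min at room temperature, then given cAMP-d2 and anti-cAMP-cryptate; fluorescence was read after 1 h. Fifteen concentrations, triplicate.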

In assay [4] the target is Thyrotropin receptor (Homo sapiens) (UniProt P16473). The assay is described as follows: qHTS assay to identify small molecule antagonists of the thyroid stimulating hormone receptor (TSHR) signaling pathway (AID 1259385; calls by dose curve; also: nearly all actives have a fitted effect of over 20% in size; also: potency is read from the fitted curve at half-maximal effect). An outline of the steps: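 TSHR-HEK293 cells were plated and held 18 h at 37C/5% CO2, then given compound plus Ro20-1724 and stimulated with TSH at 1.5 ng/mL final. After 30 min at room temperature, cAMP was detected with cAMP-d2/anti-cAMP-cryptate (1 h) by fluorescence.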

A short description of assay [5]: qHTS assay to identify small molecule agonists of the estrogen receptor alpha (ER-alpha) signaling pathway in the presence of an antagonist - cell viability counter screen (AID 1259386).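 Also: cells exposed to compounds for 22 h at 37 °C before the viability read; nearly all actives have a fitted effect of over 30% in size.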 Also: potency is read from the fitted curve at half-maximal effect. An outline of the steps:
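Cytotoxicity was measured in parallel with the ERE-luciferase agonist screen, in the same wells. The cells were VM7Luc4E2, which endogenously express ER-alpha, and treatment was with compounds plus 10.0nM ICI-182,780 for 22hr.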

For assay [6], the target named is Progesterone receptor (Homo sapiens) (UniProt P06401). Put plainly: qHTS assay to identify small molecule agonists of the progesterone receptor (PR) signaling pathway (AID 1346784; calls by dose curve; also: nearly all actives have a fitted effect of over 30% in size). An outline of the steps:
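Cells (PR-UAS-bla HEK 293T, GripTite) were plated in assay medium containing 2% charcoal-stripped FBS and incubated 6 hr. Test compounds in DMSO were added for 16 hr at 37C. FRET substrate was then loaded for 2 hr at room temperature before fluorescence reading.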

Assay [7] in a line: qHTS assay to identify small molecule antagonists of the progesterone receptor (PR) signaling pathway - cell viability counter screen (AID 1346798). Also: series mostly up to about 92 µM; nearly all actives have a fitted effect of over 50% in size. An outline of the steps:
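Counter screen for cytotoxicity: viability of PR-UAS-bla HEK293T cells was measured with CellTiter-Glo luminescence following 16 hr compound exposure in the presence of R5020.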

A short description of assay [8]: qHTS assay to identify small molecule agonists of the progesterone receptor (PR) signaling pathway - cell viability counter screen (AID 1346799; calls by dose curve; also: nearly all actives have a fitted effect of over 45% in size). An outline of the steps:
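Cells (PR-UAS-bla HEK293T) are plated at 3,000/well in 2% charcoal-stripped FBS medium, rested 6 hr, dosed and incubated 16 hr at 37C. CellTiter-Glo is then added and luminescence measured after 30 min at room temperature.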

The nature of assay [9]: qHTS assay to identify small molecule antagonists of the TGF-beta/Smad signaling pathway - cell viability counter screen (AID 1346824). Also: nearly all actives have a fitted effect of over 50% in size. An outline of the steps: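 SBE-bla HEK 293T cells were plated overnight at 37 C, then given compounds in DMSO plus TGF-beta1 (added as 0.25 ng/mL solution) for 5 hr. After the bla read, CellTiter-Glo was added to the same wells and luminescence read after 30 min at room temperature.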

A short description of assay [10]: qHTS assay to identify small molecule agonists of the TGF-beta/Smad signaling pathway - cell viability counter screen (AID 1346829). Also: nearly all actives have a fitted effect of over 45% in size. Also: potency is read from the fitted curve at half-maximal effect. An outline of the steps: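 Cytotoxicity counter screen: CellTiter-Glo luminescence (30 min, room temperature) measured in the SBE-bla HEK 293T reporter wells after 5 hr compound treatment at 37 C and the 2 hr substrate step.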
Assay [11] is described as follows: qHTS assay to identify small molecule agonists of the TGF-beta/Smad signaling pathway (AID 1346859; active = well fitted activation curve with a large enough effect in the signal ratio in the repeat runs, not every such curve was filed as active; the % refers to the signal ratio; also: series mostly up to about 77 µM). An outline of the steps:
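Reporter line: HEK 293T with stably integrated SBE-controlled beta-lactamase. Compound exposure lasts 5 hr at 37 C and 5% CO2; substrate loading follows for 2 hr at room temperature, with emission read at 460 and 530 nm.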

The target in assay [12] is Thyrotropin-releasing hormone receptor (Homo sapiens) (UniProt P34981). The assay is described as follows: qHTS assay to identify small molecule agonists of the thyrotropin-releasing hormone receptor (TRHR) signaling pathway (AID 1346891; calls by dose curve;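 also: HEK293 cells expressing TRHR with calcium dye readout; series mostly up to about 58 µM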). An outline of the steps:
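Cells: TRHR-Hek293, seeded and incubated 18 h. Dye loading: 2 h at 37 °C. Compound added from DMSO stock by pin tool. Read-out: kinetic calcium fluorescence over 3 min.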

The nature of assay [13]: Human pregnane X receptor (PXR) small molecule agonists, qHTS cell viability counter screen (AID 1346977). Also: nearly all actives have a fitted effect of over 50% in size. Also: potency is read from the fitted curve at half-maximal effect. An outline of the steps: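 Cytotoxicity counter screen run in the same wells as the PXR luciferase assay, using PXR-Luc HepG2 cells in charcoal-stripped serum medium. Viability: CellTiter-Fluor fluorescence after 24hr compound treatment.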
Assay [14] can be described thus: Caspase-3/7 induction in HepG2 cells by small molecules, qHTS assay (AID 1346978). Also: nearly all actives have a fitted effect of over 15% in size. An outline of the steps: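 Wild-type HepG2 cells (2,000/well) were settled 5 h at 37 C, 5% CO2, then exposed to compounds in DMSO for 17 h. Caspase-3/7 activity was read by luminescence 30 min after adding Caspase-Glo 3/7 reagent at room temperature.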
Assay [15] can be described thus: Caspase-3/7 induction in CHO-K1 cells by small molecules, qHTS cell viability counter screen (AID 1346979). Also: nearly all actives have a fitted effect of over 35% in size. Also: potency is read from the fitted curve at half-maximal effect. An outline of the steps:
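Cytotoxicity counter screen run in parallel with the caspase-3/7 assay: CHO-K1 cells, 16hr compound treatment at 37C, then CellTiter-Fluor for 1hr before fluorescence reading.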

Assay [16] has as its target Androgen receptor (Homo sapiens) (UniProt P10275). The assay is described as follows: qHTS assay to identify small molecule agonists of the androgen receptor (AR) signaling pathway in the presence of an antagonist (AID 1259381; calls by dose curve; also: nearly all actives have a fitted effect of over 15% in size; also: potency is read from the fitted curve at half-maximal effect). An outline of the steps: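 Agonist-mode confirmation screen: human MDA-kb2 cells stably expressing luciferase under an MMTV promoter bearing AR and GR response elements, co-treated with 3.0uM nilutamide (final). Luminescence measured after 16hr compound incubation.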

Assay [17] in a line: qHTS assay to identify small molecule antagonists of the estrogen receptor beta (ER-beta) signaling pathway - cell viability counter screen (AID 1259382).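 Also: HEK293T cells carrying ER-beta-UAS-bla reporter stimulated with estradiol; series mostly up to about 92 µM; nearly all actives have a fitted effect of over 55% in size.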 An outline of the steps: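 Cytotoxicity counter screen multiplexed with the beta-lactamase antagonist assay: GripTite HEK293T ER-beta-bla cells were treated 16 hr with test chemicals in the presence of 1nM 17-beta-estradiol, and viability was measured by CellTiter-Glo.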

For assay [18], the target named is Thyrotropin-releasing hormone receptor (Homo sapiens) (UniProt P34981). The assay is described as follows: qHTS assay to identify small molecule antagonists of the thyrotropin-releasing hormone receptor (TRHR) signaling pathway (AID 1346877; active = well fitted inhibition curve with a large enough effect in the repeat runs, not every such curve was filed as active; also: series mostly up to about 51 µM). An outline of the steps: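 Antagonism is measured as suppression of the calcium response to 1 nM TRH in TRHR-HEK293 cells that have been dye-loaded for 2 h at 37 °C after overnight plating. Each compound is tested at 15 concentrations in triplicate.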

Assay [19] is described as follows: qHTS assay to identify small molecule agonists of the estrogen receptor beta (ER-beta) signaling pathway - cell viability counter screen (AID 1259380). Also: nearly all actives have a fitted effect of over 30% in size. Also: potency is read from the fitted curve at half-maximal effect. An outline of the steps: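 Cytotoxicity is measured in parallel with the reporter screen: after 16 hr compound exposure at 37C and a 2 hr LiveBLAzer step, CellTiter-Glo is added to the same ER-beta-UAS-bla HEK293T wells and luminescence read after 30 min.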

In assay [20] the target is Progesterone receptor (Homo sapiens) (UniProt P06401). The assay is described as follows: qHTS assay to identify small molecule antagonists of the progesterone receptor (PR) signaling pathway (AID 1346795; active = well fitted inhibition curve with a large enough effect in the signal ratio in the repeat runs, not every such curve was filed as active; the % refers to the signal ratio). An outline of the steps: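 Antagonist mode: compounds tested against 1 nM (final) promegestone stimulation in HEK293T cells expressing PR-UAS-bla reporter, 16 hr at 37C, 5% CO2; beta-lactamase activity detected via B/G FRET substrate after 2 hr at room temperature.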

Values without a mark were called inactive. Records with an inconclusive call do not appear. Calls of active or inactive are those of the source. Unless noted, calls follow the shape of the dose curve; as a rule, active = well fitted curve in the direction sought with a large enough effect in the repeat runs; inconclusive = weak or mixed curves; inactive = no such curve, though single readings can be large; an effect the other way counts as inactive or inconclusive.

Thyrotropin-releasing hormone receptor (Homo sapiens), sequence (P34981 whole entry, looked up): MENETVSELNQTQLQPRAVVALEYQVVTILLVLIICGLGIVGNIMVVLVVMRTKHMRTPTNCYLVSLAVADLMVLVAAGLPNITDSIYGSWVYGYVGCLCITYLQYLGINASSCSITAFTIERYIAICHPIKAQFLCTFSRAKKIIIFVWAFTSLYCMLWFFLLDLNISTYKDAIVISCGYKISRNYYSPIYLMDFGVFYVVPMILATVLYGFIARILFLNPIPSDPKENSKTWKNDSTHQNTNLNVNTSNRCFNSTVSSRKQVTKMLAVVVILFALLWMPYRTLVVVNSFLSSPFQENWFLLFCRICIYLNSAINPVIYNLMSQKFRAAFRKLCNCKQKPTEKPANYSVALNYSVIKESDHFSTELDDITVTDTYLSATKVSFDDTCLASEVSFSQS
Thyrotropin receptor (Homo sapiens), sequence (P16473 whole entry, looked up): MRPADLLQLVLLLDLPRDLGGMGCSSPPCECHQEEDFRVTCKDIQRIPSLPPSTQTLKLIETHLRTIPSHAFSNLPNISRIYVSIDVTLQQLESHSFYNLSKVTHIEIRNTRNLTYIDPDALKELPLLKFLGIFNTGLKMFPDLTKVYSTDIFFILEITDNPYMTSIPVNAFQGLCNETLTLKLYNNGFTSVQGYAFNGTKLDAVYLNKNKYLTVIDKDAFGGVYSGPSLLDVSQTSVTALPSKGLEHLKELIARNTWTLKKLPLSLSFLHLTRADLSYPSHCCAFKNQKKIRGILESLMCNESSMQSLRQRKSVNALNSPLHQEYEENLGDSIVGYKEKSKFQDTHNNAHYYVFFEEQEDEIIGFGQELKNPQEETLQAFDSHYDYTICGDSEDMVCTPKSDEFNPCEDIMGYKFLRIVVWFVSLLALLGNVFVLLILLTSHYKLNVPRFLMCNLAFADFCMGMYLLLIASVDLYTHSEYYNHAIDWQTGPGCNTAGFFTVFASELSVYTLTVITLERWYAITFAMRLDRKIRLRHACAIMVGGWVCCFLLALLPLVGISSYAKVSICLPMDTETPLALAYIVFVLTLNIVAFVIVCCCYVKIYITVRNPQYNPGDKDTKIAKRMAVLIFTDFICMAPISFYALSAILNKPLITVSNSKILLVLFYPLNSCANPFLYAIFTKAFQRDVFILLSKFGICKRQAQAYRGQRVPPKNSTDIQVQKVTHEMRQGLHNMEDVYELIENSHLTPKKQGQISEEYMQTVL
Progesterone receptor (Homo sapiens), sequence (P06401 whole entry, looked up): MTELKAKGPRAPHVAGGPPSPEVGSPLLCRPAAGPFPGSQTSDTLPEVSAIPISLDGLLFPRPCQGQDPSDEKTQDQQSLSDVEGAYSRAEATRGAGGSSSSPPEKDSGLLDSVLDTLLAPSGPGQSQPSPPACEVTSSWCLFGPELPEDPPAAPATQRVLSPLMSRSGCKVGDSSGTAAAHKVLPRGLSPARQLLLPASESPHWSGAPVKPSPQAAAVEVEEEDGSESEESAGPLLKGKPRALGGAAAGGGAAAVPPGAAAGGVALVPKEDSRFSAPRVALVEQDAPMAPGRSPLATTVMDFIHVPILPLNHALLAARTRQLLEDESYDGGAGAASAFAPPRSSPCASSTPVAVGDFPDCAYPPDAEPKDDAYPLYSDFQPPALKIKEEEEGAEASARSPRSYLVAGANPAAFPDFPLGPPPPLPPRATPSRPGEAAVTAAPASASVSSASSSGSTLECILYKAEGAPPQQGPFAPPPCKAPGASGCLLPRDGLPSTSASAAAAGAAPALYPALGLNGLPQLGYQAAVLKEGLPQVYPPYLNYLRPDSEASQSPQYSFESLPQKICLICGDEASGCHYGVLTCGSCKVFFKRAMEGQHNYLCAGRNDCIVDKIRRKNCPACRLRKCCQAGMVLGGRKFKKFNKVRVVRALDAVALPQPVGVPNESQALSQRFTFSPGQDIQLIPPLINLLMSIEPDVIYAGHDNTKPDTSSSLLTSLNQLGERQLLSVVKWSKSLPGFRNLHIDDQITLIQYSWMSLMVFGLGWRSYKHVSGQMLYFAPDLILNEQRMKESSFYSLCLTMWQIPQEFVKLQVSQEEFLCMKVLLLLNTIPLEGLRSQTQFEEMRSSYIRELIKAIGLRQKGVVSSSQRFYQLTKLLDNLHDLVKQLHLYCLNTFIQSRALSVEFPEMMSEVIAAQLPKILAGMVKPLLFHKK
Estrogen receptor (Homo sapiens), sequence (P03372 whole entry, looked up): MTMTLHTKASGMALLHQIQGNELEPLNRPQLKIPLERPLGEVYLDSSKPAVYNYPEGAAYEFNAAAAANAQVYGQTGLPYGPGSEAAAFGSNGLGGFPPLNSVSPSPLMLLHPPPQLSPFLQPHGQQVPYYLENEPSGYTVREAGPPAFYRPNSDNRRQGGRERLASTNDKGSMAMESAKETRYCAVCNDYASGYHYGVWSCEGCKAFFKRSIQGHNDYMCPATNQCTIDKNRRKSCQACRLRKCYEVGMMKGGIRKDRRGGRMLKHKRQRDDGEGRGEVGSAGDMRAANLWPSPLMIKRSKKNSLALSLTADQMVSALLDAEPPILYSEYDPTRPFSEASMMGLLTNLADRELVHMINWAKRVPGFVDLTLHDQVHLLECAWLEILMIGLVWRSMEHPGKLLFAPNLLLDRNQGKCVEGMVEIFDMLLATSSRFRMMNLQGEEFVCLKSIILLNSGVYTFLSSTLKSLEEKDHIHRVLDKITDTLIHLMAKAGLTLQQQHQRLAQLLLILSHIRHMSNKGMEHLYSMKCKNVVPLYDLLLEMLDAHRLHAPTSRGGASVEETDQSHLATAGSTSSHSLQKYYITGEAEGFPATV
Androgen receptor (Homo sapiens), sequence (P10275 whole entry, looked up): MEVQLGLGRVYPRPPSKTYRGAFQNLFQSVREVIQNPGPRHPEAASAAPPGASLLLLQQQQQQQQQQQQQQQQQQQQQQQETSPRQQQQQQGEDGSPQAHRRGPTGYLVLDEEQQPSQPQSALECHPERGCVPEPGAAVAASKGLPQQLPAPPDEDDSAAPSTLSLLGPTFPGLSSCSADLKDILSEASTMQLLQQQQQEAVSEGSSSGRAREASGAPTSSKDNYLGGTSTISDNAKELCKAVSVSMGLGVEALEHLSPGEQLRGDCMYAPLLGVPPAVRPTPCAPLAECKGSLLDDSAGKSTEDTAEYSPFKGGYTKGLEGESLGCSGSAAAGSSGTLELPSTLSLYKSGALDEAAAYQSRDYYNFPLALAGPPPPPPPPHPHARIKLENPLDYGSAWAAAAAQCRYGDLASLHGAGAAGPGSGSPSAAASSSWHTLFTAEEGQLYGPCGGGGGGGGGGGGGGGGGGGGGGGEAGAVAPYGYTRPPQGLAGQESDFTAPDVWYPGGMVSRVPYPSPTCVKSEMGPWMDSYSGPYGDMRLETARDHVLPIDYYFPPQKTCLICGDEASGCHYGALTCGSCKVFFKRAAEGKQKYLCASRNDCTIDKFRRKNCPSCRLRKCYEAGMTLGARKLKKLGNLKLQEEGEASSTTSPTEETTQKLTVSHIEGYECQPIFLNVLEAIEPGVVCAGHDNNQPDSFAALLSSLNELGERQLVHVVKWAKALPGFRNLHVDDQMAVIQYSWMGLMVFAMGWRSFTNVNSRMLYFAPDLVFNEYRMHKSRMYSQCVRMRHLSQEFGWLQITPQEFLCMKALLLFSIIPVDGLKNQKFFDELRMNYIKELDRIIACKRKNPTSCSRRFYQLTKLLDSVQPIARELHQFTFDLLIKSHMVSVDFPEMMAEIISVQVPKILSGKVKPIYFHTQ

On to `C/C(=C\c1ccc(C(=O)O)cc1)c1ccc2c(c1)C(C)(C)CCC2(C)C`, for which the Potency result in assay [1], in [2], in assay [3], in assay [5], in assay [7] and in [8] was “inactive” throughout. The Potency result in assay [9], in [10], in [12], in assay [13], in assay [14] and in [15] was “inactive” each time. Also, in assay [4], the Potency was 29.8 µM (active). The call in [6] and in assay [11] was inactive.

For `CCCCCc1ccc(O)cc1`, the Potency result in assay [1], in assay [16], in assay [3], in assay [4], in assay [5] and in assay [7] was “inactive” in each case. Besides, the Potency entry in assay [8], in [9], in assay [10] and in assay [13] was “inactive” each time. Moreover, the outcome in assay [6] and in assay [11] was inactive.

`CCN(CC)c1ccc(C=O)cc1`: the Potency entry in assay [1], in assay [17], in assay [2], in assay [3], in assay [5] and in [7] was “inactive” in each case. Besides, the Potency result in [8], in [9], in [10], in [18], in [12] and in [13] was “inactive” each time. Further, the Potency result in [14] and in assay [15] was “inactive” throughout. For the same compound, the Potency in assay [16] is 34.4 µM (active). Moreover, the call in [6] and in [11] was inactive.

As for `COc1ccc(OC)c(N=Nc2c(O)ccc3ccccc23)c1`, the Potency was 24.3 µM (active) in assay [1]; 30.6 µM (active) in [19]; 61.1 µM (active) in assay [4]; 6.11 µM (active) in [5]; 43.6 µM (active) in assay [10]; 10.9 µM (active) in assay [13]. Moreover, in [15], the Potency is 21.7 µM (active). For the same compound, the Potency entry in assay [3], in assay [20], in [7], in [18], in assay [12] and in assay [14] was “inactive” throughout. Moreover, the result in assay [6] and in assay [11] was inactive.

With `Nc1c(Br)cc([N+](=O)[O-])cc1Br`, the Potency entry in assay [1], in [19], in [5], in assay [7], in assay [8] and in assay [9] was “inactive” each time. Moreover, the Potency entry in assay [10], in assay [13], in assay [14] and in assay [15] was “inactive” in each case. Moreover, the compound was called inactive in assay [6] and in [11].

Turning to `CCC(C)(C)c1ccc(CC(C)CN2C[C@@H](C)O[C@@H](C)C2)cc1` (some centres not stated), the Potency entry in assay [1], in [17], in assay [3], in [5], in [7] and in assay [9] was “inactive” throughout. The Potency result in assay [10], in assay [18], in [12], in assay [13] and in [14] was “inactive” throughout. The Potency in assay [19] was 26.6 µM (active). Further, the outcome in assay [6] and in assay [11] was inactive.

As for `O=C(N[C@H](CO)[C@H](O)c1ccc([N+](=O)[O-])cc1)C(Cl)Cl`, the Potency result in assay [1], in assay [17], in assay [3], in assay [4], in assay [5] and in [9] was “inactive” throughout. In addition, the Potency result in assay [10], in assay [13], in [14] and in [15] was “inactive” each time. Moreover, the result in assay [6] and in assay [11] was inactive.
